Data on 40 molecules can be found in PubChem BioAssay (NCATS).

Inconclusive results are not listed. Where a call stands in place of a potency, no number is given. Calls of active or inactive are those of the source. Calls follow the shape of the dose curve; as a rule, active = well fitted inhibition curve with a large enough effect; inconclusive = small, poorly fitted or top-dose-only effect; inactive = no such curve, though single readings can be large or run the other way. Positions of bridges follow the written chain, without caps; N, C: chain ends. Non-standard residues stand in square brackets, D forms with d. Residues, ends and D or L forms follow the SMILES beside them. ξ: configuration not given here. *: point of attachment. ξDab(CH2SO3H) = NC(CCNCS(=O)(=O)O)C(=O)O; Octanoyl(6-Me) = CCC(C)CCCCC(=O)*; Dab = NCC[CH](N)C(=O)O
Potency is read from the fitted curve at half-maximal effect.

The assay can be described thus: Tertiary RLuc qRT-PCR qHTS assay for Zika virus inhibitors (AID 1347169). Also: nearly all actives have a fitted effect of over 55% in size. The settings on record: infected Vero cells, reporter luminescence, 48-72 h; series mostly up to 1.74 µM. The source says: Avindra Nath, Ph.D., National Institute of Neurological Disorders and Stroke (NINDS), Bethesda, MD
Radhakrishnan Padmanabhan, Ph.D., Georgetown University (GU), Washington D.C.
Zika Virus causes congenital defects, including microcephaly and is associated with Guillain-Barre syndrome, eningoencephalitis and myelitis in infected adult. […] Using a target-based approach, we hope to establish a screening paradigm to uncover novel, cell-active NS2B-NS3 protease (Zika Virus) specific inhibitors from NCATS' collection of small molecules using qHTS.
Four assay panel was created to identify potential Zika Virus inhibitors. Namely, (1) GU unlinked NS2B-NS3 AMC tagged protease qHTS, (2) GU unlinked NS2B-NS3 Rhodamine tagged protease qHTS, (3) NINDS linked NS2B-NS3 AMC tagged protease qHTS, (4) NINDS linked NS2B-NS3 Rhodamine tagged protease qHTS. Identified inhibitors were re-acquired and tested against secondary confirmatory, orthogonal, and counterscreens to exclude nonspecific inhibition.
Early Translation Branch (ETB)
National Center for Advancing Translational Sciences (NCATS), Rockville, MD
National Institute of Health (NIH), Bethesda, Maryland
1536-well recombinant virus ZIKV-RLuc (Cambodian) Assay:
For a follow-up assay, we adapted a high throughput orthogonal assay in 1536-well plate format to use the recombinant virus ZIKV-RLuc, in Vero cells. Briefly, three microL of Vero cells derived from a green monkey cell line, were dispensed Multidrop Dispenser into a solid bottom white 1,536-well plate at a concentration of 1,000 cells per well. The plate was incubated overnight in a CO2 incubator at 37 degrees C. Compounds were delivered as a 23 nL DMSO solution by Kalypsys pintool transfer. Following compound transfer, 2 microL of ZIKV-RLuc was added at an MOI of 1-2 and incubated in a CO2 incubator for 48-72 hrs at 37 degrees C. After sufficient incubation of infected cells in test plates, live cell Renilla luciferase substrate (Promega) was added. The luminescence signal was measured after 1-1.5 hrs exposure to substrate in ViewLux reader.
For the molecule `O=C(OCC#CCSc1nnc(-c2cccc3ccccc23)o1)c1ccc(C(F)(F)F)cc1`, the Potency result is “inactive”. In the case of `O=C(O)c1nc2cc(Cl)c(Cl)cc2[nH]c1=O` it was “inactive”; in that of `C[S+](CC[C@H](N)C(=O)O)C[C@H]1O[C@@H](n2cnc3c(N)ncnc32)[C@H](O)[C@H]1O` (stereo not given in full), “inactive”; in that of `O=C(COc1ccc(F)cc1)Nc1ccc(C(=O)OCc2cc(=O)n3nc(C4CC4)sc3n2)cc1`, “inactive”.

`O=C(O)Cn1ccc2cc(OCc3cccc(-c4cccc(C(F)(F)F)c4)c3)cnc21`: the Potency is 30.2 µM (active). Then `Fc1cc(C2=Nn3c(COc4ccc(Cl)cc4Cl)nnc3S/C2=C\c2ccc(-c3ccc(Cl)cc3)o2)c(Cl)cc1Cl`, with “inactive”; and `CCOC(=O)c1ccccc1NC(=O)CSc1ccc(-c2sc(-c3ccccc3)nc2C)nn1`, with “inactive”. In the case of `CC(NC(=O)C1CCN(S(=O)(=O)c2ccc3nc4c(c(C(=O)O)c3c2)CCCC4)CC1)c1ccccc1` (stereo not given) it was “inactive”; in that of `COc1ccc(NS(=O)(=O)c2ccc3c(c2)[C@H]2C=CC[C@H]2[C@@H](c2ccc(C(=O)O)cc2)N3)cc1`, “inactive”; in that of `COC(=O)c1ccc(NC(=O)CSc2ccc(-c3sc(-c4ccccc4)nc3C)nn2)cc1`, “inactive”. In the case of `COC(=O)[C@H](Cc1ccc(OC)cc1)NC(=O)[C@H]1CN(S(=O)(=O)c2ccccc2)CCN1S(=O)(=O)c1ccccc1` it was “inactive”; in that of `N#Cc1ccccc1OCC1CN(Cc2cccc(C(F)(F)F)c2)C(=O)c2c(ccnc2-c2ccc(OCC(=O)O)cc2)O1` (stereo not given), “inactive”. As to `O=C(Nc1ccccc1C(F)(F)F)c1ccc2oc(=O)c(S(=O)(=O)c3ccc(F)cc3)cc2c1`, the Potency entry is “inactive”. Consider `O=c1c(O)c(Br)ccc2c(Br)c(O)c(O)c(O)c12`, for which the Potency entry is “inactive”. Turning to `O=C(O)COc1ccc(-c2nccc3c2C(=O)N(Cc2cccc(C(F)(F)F)c2)CC(COc2ccc(OC(F)(F)F)cc2)O3)cc1` (stereo not given), the Potency entry is “inactive”. With `O=C(O)COc1ccc(-c2nccc3c2C(=O)N(Cc2cccc(C(F)(F)F)c2)CC(COc2ccc4cnccc4c2)O3)cc1` (stereo not given), the Potency result is “inactive”.

`O=C(O)c1cc(-n2c(/C=C\c3ccc(F)cc3)nc3ccccc3c2=O)ccc1Cl`: the Potency entry was “inactive”.

Consider `Cc1ccc(OCC(=O)Nc2ccc(C(=O)OCc3cc(=O)n4nc(C5CC5)sc4n3)cc2)cc1`, for which the Potency entry is “inactive”.

`O=C(Nc1ccccc1C(=O)OCc1cc(=O)n2nc(C3CC3)sc2n1)c1ccc(Cl)cc1`: the Potency entry was “inactive”. Then `O=C(O)c1ccccc1-c1c2cc(I)c(=O)c(I)c-2oc2c(I)c(O)c(I)cc12`, with “inactive”. Then `O=C(O)c1ccc(O)c2ncc(N3CCCN(CCc4cccc5ccccc45)CC3)cc12`, with 6.58 µM (active). For the molecule `O=C(O)c1cc(NCc2cc(O)ccc2O)ccc1O`, the Potency result was “inactive”. Turning to `Oc1cc2ccccc2c2ccccc12`, the Potency was 6.02 µM (active).

Turning to `CS(=O)(=O)c1ccc(Nc2ccc3c(c2)OCO3)c([N+](=O)[O-])c1`, the Potency result is “inactive”. Then `N#C/C(=C\c1ccc(-c2ccc(Cl)c(C(=O)O)c2)o1)c1nc2ccccc2[nH]1`, with “inactive”. In the case of `O=C(Nc1cc(C(=O)Nc2ccc(S(=O)(=O)O)cc2S(=O)(=O)O)cc(C(=O)Nc2ccc(S(=O)(=O)O)cc2S(=O)(=O)O)c1)Nc1cc(C(=O)Nc2ccc(S(=O)(=O)O)cc2S(=O)(=O)O)cc(C(=O)Nc2ccc(S(=O)(=O)O)cc2S(=O)(=O)O)c1` it was “inactive”; in that of `O=C(Nc1ccc(C(=O)Nc2ccc(C(=O)Nc3ccc(S(=O)(=O)O)c4cc(S(=O)(=O)O)cc(S(=O)(=O)O)c34)cc2)cc1)Nc1ccc(C(=O)Nc2ccc(C(=O)Nc3ccc(S(=O)(=O)O)c4cc(S(=O)(=O)O)cc(S(=O)(=O)O)c34)cc2)cc1`, “inactive”. In the case of `COc1cc(C2Nc3ccccc3-c3nnc(SCc4ccc(Cl)cc4)nc3O2)ccc1OCC(=O)O` (stereo not given), the Potency entry is “inactive”. Turning to `CCC(C)CCCCC(=O)NC(CCNCS(=O)(=O)O)C(=O)NC(C(=O)NC(CCNCS(=O)(=O)O)C(=O)NC1CCNC(=O)C(C(C)O)NC(=O)C(CCNCS(=O)(=O)O)NC(=O)C(CCNCS(=O)(=O)O)NC(=O)C(CC(C)C)NC(=O)C(CC(C)C)NC(=O)C(CCNCS(=O)(=O)O)NC1=O)C(C)O` (stereo not given) ({Octanoyl(6-Me)}-[ξDab(CH2SO3H)]T[ξDab(CH2SO3H)][Dab][ξDab(CH2SO3H)]LL[ξDab(CH2SO3H)][ξDab(CH2SO3H)]T; lactam 4-C; configuration not given here), the Potency result was “inactive”.

Regarding `O=C(O)Cn1nnc(-c2ccc(OCc3cccc(C(F)(F)F)c3)cc2)n1`, the Potency result was “inactive”. With `O=C(OCc1cc(=O)n2nc(C3CC3)sc2n1)c1ccc(NC(=O)c2ccccc2Cl)cc1`, the Potency result was “inactive”.

Consider `O=C(CSc1ncccc1C(=O)Oc1ccccc1Cl)Nc1ccccc1Cl`, for which the Potency entry was “inactive”. In the case of `O=S(=O)(N[C@H]1CO[C@H]2[C@@H]1OC[C@@H]2n1nnnc1-c1ccc2c(c1)OCO2)c1ccc2ccccc2c1` it was “inactive”.

`CCOc1ccc(C2C(=O)N(C3CCCCCC3)CC(=O)N2CCc2ccc(Cl)cc2)cc1OC` (stereo not given): the Potency is 18.6 µM (active).

`C[S+](=O)([O-])c1ccc(OCC2CN(Cc3ccccc3)C(=O)c3c(ccnc3-c3ccc(OCC(=O)O)cc3)O2)cc1` (stereo not given): the Potency entry was “inactive”. `Clc1nc2n[nH]nc2nc1Cl`: the Potency entry is “inactive”.

As to `COC(=O)c1c(NC(=O)c2cc3nc(-c4ccc(Br)cc4)cc(C(F)(F)F)n3n2)sc2c1CCCC2`, the Potency result was “inactive”. For `CC(=O)N1c2ccc(-c3ccc(C(=O)O)cc3)cc2C(Nc2ccc(Cl)cc2)CC1C` (stereo not given), the Potency was 0.093 µM (active). In the case of `O=C(Nc1ccc(C(=O)OCc2cc(=O)n3nc(C4CC4)sc3n2)cc1)c1ccc(F)cc1` it was “inactive”; in that of `CCOC(=O)c1ccc(CN(Cc2ccc(F)cc2)S(=O)(=O)c2ccc(F)c(C(=O)Nc3ccccc3C(F)(F)F)c2)cc1`, “inactive”.
